# The full ranking holds about 2,300 compounds; the median of “plate-normalized OD600 growth (mean of duplicates)” is about 0.29, and the lowest 2% start at about 0.22. The list comes from a sample in which the lowest values are over-represented; it also holds similar structures and randomly drawn compounds.
# Tested on: Escherichia coli BW25113
# Assay: plate-normalized OD600 growth (mean of duplicates) (OD600 (normalized)); higher = more growth (less inhibition)
# Conditions: 10 µM
# Description: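 E. coli BW25113 in LB (100 µl, 96-well, no shaking) was exposed to 10 µM of each compound from a ~30,000-member library and grown at 37°C for 24 h or 15°C for 48 h, in duplicate. Growth was read as OD600 and the duplicate ODs were normalized across screening plates to correct plate-to-plate variation. Hits were >3σ below the mean OD600 at 15°C and <2σ below the mean at 37°C.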
Compound,"plate-normalized OD600 growth (temperature: 15°C, 48 h)","plate-normalized OD600 growth (temperature: 37°C, 24 h)"
CC(C)Nc1nc(Cl)nc(Nc2cccc(C(F)(F)F)c2)n1,0.262,0.62
N#CCS(=O)(=O)c1cccs1,0.217,0.626
O=C(COc1ccc(/C=N/NC(=O)CO)cc1)NCC1CCCO1 (stereo not given),0.227,0.668
Cc1cc(NC(=NS(=O)(=O)c2ccc(Br)cc2)c2ccccc2)cc(C)c1O,0.251,0.652
O=C(COc1ccccc1[N+](=O)[O-])Nc1ccccn1,0.24,0.619
CCOC(=O)c1ccc(-c2ccc(/C=C(\C#N)C(=O)NC3CCCCC3)o2)cc1,0.241,0.604
CCC(C)(C)C1CCc2sc3nc[nH]c(=O)c3c2C1 (stereo not given),0.248,0.626
OCCCc1cccc(C(F)(F)F)c1,0.242,0.586
O=C(NCCSC1CCCCC1)c1ccco1,0.221,0.633
COC(=O)CN1C(=O)C2(C(C#N)=C(N)Oc3n[nH]c(C)c32)c2ccccc21 (stereo not given),0.207,0.65
O=C(Oc1ccc(N(C(=O)c2ccccc2)S(=O)(=O)c2cccs2)cc1)c1ccccc1,0.225,0.622
COc1ccccc1Oc1ccc(C(F)(F)F)cc1NC(=O)NC(=O)c1ccccc1F,0.265,0.619
CSCCC(NC(=O)c1ccccc1)C(=O)OCC(=O)Nc1ccccc1C#N (stereo not given),0.236,0.619
O=C(NC1Cc2ccccc2C1)c1cncc(Br)c1,0.281,0.658
COc1cccc(C2C3=C(CC(C)(C)CC3=O)OC(N)=C2[N+](=O)[O-])c1 (stereo not given),0.246,0.619
O=[N+]([O-])c1ccc(-c2ncn[nH]2)cc1,0.209,0.607
Cc1nc(Nc2ccc(F)cc2)c2oc3ccccc3c2n1,0.245,0.613
c1ccc2c(c1)OCCCOc1ccccc1OCCCO2,0.251,0.607

Compound,"plate-normalized OD600 growth (temperature: 15°C, 48 h)","plate-normalized OD600 growth (temperature: 37°C, 24 h)"
O=C(CC1CCC1)Nc1cc(Cl)ccc1Cl,0.256,0.619
O=[N+]([O-])c1cnc(Sc2n[nH]c(-c3cccs3)n2)s1,0.225,0.607
N#C/C(=C\c1ccc(OC(=O)c2cccc([N+](=O)[O-])c2)cc1)C(=O)c1ccccc1,0.211,0.634
c1ccc(OCCOc2ccccn2)nc1,0.25,0.612
CC1=C(C#N)C(c2c(C)[nH]n(-c3ccccc3)c2=O)(C(F)(F)F)C(=O)N1 (stereo not given),0.26,0.62
O=[N+]([O-])c1ccc(OCCCOc2ccc([N+](=O)[O-])cc2)cc1,0.238,0.596
Cc1ccc(S(=O)(=O)N=C(Nc2ccc(O)c(Cl)c2)c2ccccc2)cc1,0.232,0.618
O=C1C(Cl)=C(Oc2cc(Cl)c(Cl)cc2Cl)C(=O)c2ccccc21,0.211,0.613
COc1cc(O)ccc1/C=N/NC(=O)c1cccc([N+](=O)[O-])c1,0.248,0.614
O=C(CSc1nc2ccccc2[nH]1)Nc1nc2ccccc2s1,0.244,0.604
O=C(Nc1ccccc1C(=O)NC1CCCCNC1=O)c1cccs1 (stereo not given),0.253,0.638
COCc1cc(C)c2c(n1)sc1c2nc(C)n2c3ccccc3nc12,0.244,0.619
NNC(=O)c1cnn(-c2ccc(Cl)cc2)c1C(F)(F)F,0.253,0.627
N/C(=N/OC(=O)c1ccccc1)c1ccc(-c2csnn2)cc1,0.252,0.6
CN(C)N=Nc1ccc(S(=O)(=O)NC(=O)Cc2ccccc2)cc1,0.24,0.612
Cc1cccc(NC(=O)COc2ccccc2C(=O)NCCNc2ccc([N+](=O)[O-])cc2)c1,0.209,0.656
O=C1CC2(CCCC2)C(=O)N1CCNc1nccc(C(F)(F)F)n1,0.261,0.637

# — the supplement of paper PMC4371806
